Laboratory results from PubChem BioAssay (NCATS).
Inconclusive results are not listed. Calls of active or inactive are those of the source. Calls come from the whole dose curve; as a rule, active = well fitted inhibition curve with a large enough effect; inconclusive = small, poorly fitted or top-dose-only effect; inactive = no such curve, though single readings can be large or run the other way.

Assay: Primary qHTS for inhibitors of nuclear receptor binding SET domain protein 2 (NSD2) in an RCH-ACV wild type WT cells (2C) (AID 1645877); note: nearly all actives have a fitted effect of over 70% in size
Conditions: RCH-ACV (leukaemia line) NSD2 WT (2C) viability, CellTiter-Glo, 72 h; series mostly up to 44.9 µM; activity change, negative = cell killing: at the top concentration
% is set by controls: 0 for no effect and ±100 for the full control effect.

Compound | activity change, negative = cell killing | outcome | Potency
CCCCCC(N)=O | -17.6% (inactive) | – | –
COC(=O)c1ccccc1C(=O)c1ccc(OCCN2CCCCC2)cc1 | -12.6% (inactive) | – | –
CO[C@@]1(NC(=O)C(C(=O)O)c2ccc(O)cc2)C(=O)N2C(C(=O)O)=C(CSc3nnnn3C)CO[C@@H]21 (some centres not stated) | – | inactive | –
CCCNC(C)C(=O)Nc1c(C)csc1C(=O)OC (configuration not stated) | -6.42% (inactive) | – | –
O=C1CC[C@@H](C(=O)O)N1 | -5.91% (inactive) | – | –
C/C=C/C(=O)N(CC)c1ccccc1C | – | – | inactive
CC(=O)N(CC(O)CN(C(C)=O)c1c(I)c(C(=O)NCC(O)CO)c(I)c(C(=O)NCC(O)CO)c1I)c1c(I)c(C(=O)NCC(O)CO)c(I)c(C(=O)NCC(O)CO)c1I (configuration not stated) | – | inactive | –
Nc1ncnc2c1ncn2[C@@H]1O[C@H](COP(=O)(O)O)[C@@H](O)[C@H]1O | 7.61% (inactive) | – | –
O=C(O)c1ccc(OCCCOc2ccc(C(=O)O)cc2)cc1 | 9.55% (inactive) | – | –
O=C(O)/C=C/c1ccc(Cn2ccnc2)cc1 | – | – | inactive
Cc1c(C(=O)NCCO)[n+](=O)c2ccccc2n1[O-] | -15.6% (inactive) | – | –
COc1ccc(-c2cc(=O)c3c(O)cc(O[C@@H]4O[C@H](CO[C@@H]5O[C@@H](C)[C@H](O)[C@@H](O)[C@H]5O)[C@@H](O)[C@H](O)[C@H]4O)cc3o2)cc1O | – | – | inactive
C[n+]1ccccc1/C=N/O | -3.3% (inactive) | – | –
COc1nccnc1NS(=O)(=O)c1ccc(N)cc1 | -5.27% (inactive) | – | –
CCN(CC)C(=O)c1cccc(C)c1 | 0.927% (inactive) | – | –
CCCC(O)C(CC)CO (configuration not stated) | 8.69% (inactive) | – | –
CC[C@H](C)[C@H](N)C(=O)O | -0.51% (inactive) | – | –
Cn1c([N+](=O)[O-])cnc1COC(N)=O | -2.62% (inactive) | – | –
CC(C)CCOC(=O)c1ccc(N(C)C)cc1 | -1.62% (inactive) | – | –

Compound | activity change, negative = cell killing | outcome | Potency
O=c1[nH]cnc2nc[nH]c12 | 8.61% (inactive) | – | –
O=C(O)COC(=O)Cc1ccccc1Nc1c(Cl)cccc1Cl | – | inactive | –
CC1(C)S[C@@H]2[C@H](N=CN3CCCCCC3)C(=O)N2[C@H]1C(=O)O | 9.1% (inactive) | – | –
CC(=O)Oc1cccc(C)c1 | – | inactive | –
CCOC(N)=O | -3.39% (inactive) | – | –
COc1ccc(C(=O)N2CCN(CC(=O)N3CCOCC3)CC2)cc1 | 1.58% (inactive) | – | –
C1CCN2C[C@@H]3C[C@@H](CN4CCCC[C@@H]34)[C@H]2C1 | 1.22% (inactive) | – | –
C[C@]1(Cn2ccnn2)[C@H](C(=O)O)N2C(=O)C[C@H]2S1(=O)=O | 2.46% (inactive) | – | –
FC(F)(F)C(Cl)Br (configuration not stated) | 2.36% (inactive) | – | –
O=c1[nH]c(=O)c2ccccc2o1 | – | inactive | –
C[C@@H]1O[C@@H](OC[C@H]2O[C@@H](Oc3c(-c4ccc(O)c(O)c4)oc4cc(O)cc(O)c4c3=O)[C@H](O)[C@@H](O)[C@@H]2O)[C@H](O)[C@H](O)[C@H]1O | – | inactive | –
Cc1ccc(S(=O)(=O)NC(=O)NC2CCCCC2)cc1 | – | inactive | –
CC(C(=O)O)c1ccc2c(c1)Cc1cccnc1O2 (configuration not stated) | – | inactive | –
NS(=O)(=O)c1ccc(NC(=O)CCC(=O)O)cc1 | – | inactive | –
C[N+]1(C)CCCC(OC(=O)C(O)(c2ccccc2)c2ccccc2)C1 (configuration not stated) | -4.59% (inactive) | – | –
CN/C(=C\[N+](=O)[O-])NCCSCc1csc(CN(C)C)n1 | 1.4% (inactive) | – | –
O=C(O)C(S)C(S)C(=O)O (configuration not stated) | 9.49% (inactive) | – | –
CC(N)CCCC(C)(C)O (configuration not stated) | – | inactive | –
